# Reference: the supplement of paper PMC6555819
# Legend:
# Assay in all cases: PBM binding z-score (relative to random genomic background probes); higher = stronger binding; sequences stand for … in GC…GCGATTGACAGCGTAGAATGAAGG
# [1] = tested on: FXR:RXRa (NR concentration 270 nM, RXRa partner concentration 90 nM)
# Outline: (§1)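 For binding z-scores, the reference was random background probes on custom Agilent 4×180K protein-binding microarrays. These arrays were incubated 1 h with ligand-free nuclear receptor dimers in PBS pH 7.4, 2% milk, 0.02% Triton X-100, 1 mM DTT, 0.2 mg/mL BSA and 0.4 mg/ml salmon testes DNA. Fluorescence was scanned after antibody detection of each partner (one per run) and regression-normalized.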
# [2] = tested on: LXRa:RXRa (NR concentration 270 nM, RXRa partner concentration 90 nM)
# Outline: as §1
# [3] = tested on: LXRa homodimer (NR concentration 270 nM)
# Outline: as §1
# [4] = tested on: LXRb:RXRa (NR concentration 270 nM, RXRa partner concentration 90 nM)
# Outline: as §1
# [5] = tested on: LXRb homodimer (NR concentration 270 nM)
# Outline: as §1
# [6] = tested on: PPARa:RXRa (NR concentration 270 nM, RXRa partner concentration 90 nM)
# Outline: as §1
# [7] = tested on: PPARg:RXRa (NR concentration 180 nM, RXRa partner concentration 90 nM)
# Outline: as §1
# [8] = tested on: PPARg:RXRa 270nM:90nM, anti-RXR (NR concentration 270 nM, RXRa partner concentration 90 nM)
# Outline: as §1
# [9] = tested on: PPARg:RXRa 30nM:10nM, anti-RXR (NR concentration 30 nM, RXRa partner concentration 10 nM)
# Outline: as §1
# [10] = tested on: PPARg:RXRa 90nM:30nM, anti-RXR (NR concentration 90 nM, RXRa partner concentration 30 nM)
# Outline: as §1
# [11] = tested on: PPARg:RXRa DBDmut IVT, anti-RXR (DBD mutation: RXRa K156A/R161A, NR concentration 270 nM, RXRa partner concentration 90 nM)
# Outline: as §1
# [12] = tested on: PPARg:RXRa IVT, anti-PPARg (NR concentration 270 nM, RXRa partner concentration 90 nM)
# Outline: as §1
# [13] = tested on: PPARg DBDmut:RXRa IVT, anti-PPARg (DBD mutation: PPARg1 K132A/R137A, NR concentration 270 nM, RXRa partner concentration 90 nM)
# Outline: as §1
# [14] = tested on: PPARg DBDmut IVT, anti-PPARg (DBD mutation: PPARg1 K132A/R137A, NR concentration 270 nM)
# Outline: as §1
# [15] = tested on: PPARg homodimer (NR concentration 180 nM)
# Outline: as §1
# [16] = tested on: PXR:RXRa (NR concentration 270 nM, RXRa partner concentration 90 nM)
# Outline: as §1
# [17] = tested on: PXR homodimer (NR concentration 270 nM)
# Outline: as §1
# [18] = tested on: RARa:RXR (NR concentration 270 nM, RXRa partner concentration 90 nM)
# Outline: as §1
# [19] = tested on: RARa homodimer (NR concentration 270 nM)
# Outline: as §1
# [20] = tested on: RARb:RXRa (NR concentration 270 nM, RXRa partner concentration 90 nM)
# Outline: as §1
Sequence,PBM binding z-score [1],PBM binding z-score [2],PBM binding z-score [3],PBM binding z-score [4],PBM binding z-score [5],PBM binding z-score [6],PBM binding z-score [7],PBM binding z-score [8],PBM binding z-score [9],PBM binding z-score [10],PBM binding z-score [11],PBM binding z-score [12],PBM binding z-score [13],PBM binding z-score [14],PBM binding z-score [15],PBM binding z-score [16],PBM binding z-score [17],PBM binding z-score [18],PBM binding z-score [19],PBM binding z-score [20]
CCGACTGGGCCAAAGGTCATTGATTCCAATGCTC,4.37,4.94,3.7,4.49,0.0732,6.09,11,10,8.79,12.1,3.83,5.72,-0.642,0.24,4.69,5.36,1.79,5.72,0.97,4.52
TCATATAGGTAAAAGGAGAAAGTCGGTGTGGTAA,1.15,0.966,-0.0649,0.573,-0.239,2.06,2.92,4.79,4.87,5.01,4.08,2.11,0.507,0.375,0.959,0.415,0.686,0.571,1.29,0.195
CAAACTAGGTCGAAGGTCAAAGTCGAGCCAACCA,5.22,4.73,2.22,4.63,0.602,6.98,12.4,10.2,10.9,12.7,6.36,7.65,2.75,1.51,3.56,4.98,1.03,6.95,1.29,4.16
CCTTACGGGTCACGAGGTTATAGCCCGACGAGCG,6.99,4.42,0.302,3.77,-0.0981,6.03,7.34,6.97,3.33,5.71,3.74,5.56,0.959,1.66,3.14,4.59,-0.00848,6.27,0.153,4.74
CAAACTAGGTCACGAATGGTCAAAGTCGAATGAC,4.48,5.29,0.845,3.46,0.546,5.82,9.24,7.45,5.7,7.36,8.28,9.26,2.84,3.79,2.55,2.47,0.0543,3.22,0.681,4.62
GCAGACAGGTGTAACGCAGGTAACTCAGGGTGGC,-0.697,-0.644,-1.09,-0.823,-1.61,-0.721,0.351,-0.525,-0.773,-0.582,-0.561,-0.366,-0.91,-1.52,-1.12,-0.578,-1.01,-0.502,-1.69,-0.603
TCTATTAGTTAATTAGGGCAACCGAAACAGCGGA,0.524,0.526,0.315,0.637,0.558,2.73,2.2,2.94,3.88,3.37,4.63,5.38,1.64,1.52,0.99,0.546,0.152,0.998,1.68,1.04
TCTCGGAGGACACGAAGGTCAGAGCTTTCCAGAG,1.16,1.13,-0.0274,0.923,-1.06,1.98,0.444,1.45,2.1,1.96,1.65,0.886,-0.279,-1.37,0.322,1.97,0.404,2.05,-0.212,3.38
GCATATAGGTAATACAAGGTAAAAGTCCGATTGT,1.02,0.511,-0.476,-0.189,-0.093,0.669,1.14,0.607,-0.0355,0.325,3.98,2.51,0.397,1.1,0.166,0.0106,-0.11,0.364,0.741,-0.207
ATCTCTAGGTAAGACTCAGCTCAGTGAAGAACGC,0.197,0.324,0.483,-0.157,0.984,-0.198,0.0541,-0.171,0.317,0.109,1.68,1.02,0.287,1.14,0.51,-0.0635,0.232,-0.0237,0.868,-0.0169
GCTGCTAGGTCAGGTTGGTCAGCGAACGGGTACG,1.22,0.707,-0.269,0.492,-0.499,1.3,0.347,0.793,-0.213,0.414,2.7,2.09,0.222,-1.25,0.933,0.281,-0.36,0.76,-0.581,3.31
TCTATTAGATGATTAGGGCAACCGAAACAGCGGA,0.507,0.432,0.054,0.49,0.329,0.871,0.674,1.88,3.31,2.68,2.02,1.09,0.897,0.561,0.156,0.4,-0.123,0.416,0.326,0.703
TCGAGTAGGTTACCAATGGGGCAATCAGCTTTCT,-0.178,1.28,-0.627,0.776,-1.22,1.27,0.44,1.02,1,1.13,3.39,2.82,0.0614,0.102,-0.476,0.111,-0.71,0.261,-0.846,0.959
CCGACTGGGGCAAGGTTACCTTAACGCACAGCCA,0.184,0.54,-0.581,0.495,-1.66,1.97,2.58,3.54,0.821,3.07,3.34,3.76,-1.05,-0.772,0.376,0.303,-0.595,0.858,-0.882,1.63
TCATATAGGTAAATGCTAGGTGAATGTCCGATCT,0.466,0.779,0.287,0.767,0.0198,1.39,0.932,2.17,3.49,2.66,3.97,2.57,0.725,1.15,0.769,0.548,0.635,1.02,1.27,0.461
